The source of these data is PubChem BioAssay (NCI).

Some test systems named below: HCT-15 colon; HT29 colon; SNB-75 CNS; SNB-19 CNS; U251 CNS; PC-3 prostate; SK-MEL-5 melanoma; UACC-62 melanoma; LOX IMVI melanoma; SK-MEL-28 melanoma; SK-MEL-2 melanoma; EKVX NSCLC; SN12C renal; UO-31 renal; TK-10 renal; ACHN renal; A498 renal; CCRF-CEM leukemia; MOLT-4 leukemia; CAKI-1 renal.
What all share (assay): NCI-60 one-dose screen, 48 h (100 = growth as untreated, 0 = no growth, -100 = all killed)
Conditions in all cases: 10 µM

This is part of a sample that, as a whole, favours compounds with a hit. Of some 83,000 tested, about 20% had one in any assay.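 Single-concentration screen, 48 h exposure, 96-well plates. Endpoint: percent growth. Below 10 = active.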 Values without a mark were called inactive. The source made the active and inactive calls.

As for `COc1ccc(N2N=C(c3ccc4c(c3)OCCO4)CC2c2cccc(NC(=O)CCCNS(=O)(=O)c3ccc(F)cc3)c2)cc1` (stereo unspecified), the growth in the test with HCT-15 colon is 67.5%; in the test with HT29 colon it was 84.4%; in the test on SNB-75 CNS it was 42.4%; in the test on SNB-19 CNS, 69.3%; with U251 CNS, 75.4%; in the test with PC-3 prostate, 52%. Moreover, the growth in the test on SK-MEL-5 melanoma was 64.2%; in the test on UACC-62 melanoma, 61.8%; with LOX IMVI melanoma, 72.5%; in the test with SK-MEL-28 melanoma, 81.5%; with SK-MEL-2 melanoma it was 88.4%; in the test with EKVX NSCLC it was 57.9%. In addition, the growth in the test on SN12C renal is 74.8%; with UO-31 renal it was 58.8%; with TK-10 renal, 78.2%; in the test on ACHN renal, 70.7%; in the test with A498 renal, 86.5%; in the test with CCRF-CEM leukemia, 67.7%. Further, the growth in the test on MOLT-4 leukemia was 34%.
As for `Brc1ccc(/C=C/c2n(Cc3ccc4ccccc4c3)c3ccccc3[n+]2Cc2ccc3ccccc3c2)cc1`, the growth was 7.22% (active) in the test on HCT-15 colon; -87% (active) in the test on HT29 colon; -84.3% (active) in the test with SNB-75 CNS; -45.9% (active) in the test on SNB-19 CNS; -88.9% (active) with U251 CNS; -79.1% (active) in the test on PC-3 prostate. The growth was -99.2% (active) in the test on SK-MEL-5 melanoma; -81.9% (active) in the test on UACC-62 melanoma; -100% (active) with LOX IMVI melanoma; -93.1% (active) in the test on SK-MEL-28 melanoma; -88.9% (active) in the test on SK-MEL-2 melanoma; -81.6% (active) in the test on EKVX NSCLC. Also, the growth is -58.9% (active) in the test on SN12C renal; 44.6% in the test with UO-31 renal; -63.2% (active) with TK-10 renal; -31.6% (active) in the test on ACHN renal; 54.9% with A498 renal; -14.2% (active) in the test with CCRF-CEM leukemia. Moreover, the growth in the test on MOLT-4 leukemia is -7.46% (active).
On to `O=C(CN1CCN(c2ncnc3c2cnn3-c2ccccc2)CC1)Nc1nncs1`, for which the growth with HCT-15 colon is -30.7% (active); in the test on HT29 colon, -61.5% (active); in the test with SNB-75 CNS, -75% (active); with SNB-19 CNS it was 58.4%; with U251 CNS it was -72.5% (active); with PC-3 prostate, -36.1% (active). Further, the growth was 29.4% in the test on SK-MEL-5 melanoma; 17.4% with UACC-62 melanoma; -87.4% (active) in the test on LOX IMVI melanoma; 72.3% with SK-MEL-28 melanoma; 28% in the test on SK-MEL-2 melanoma; -44.8% (active) in the test on EKVX NSCLC. Also, the growth in the test with SN12C renal is -54.7% (active); in the test with UO-31 renal it was -97.2% (active); in the test with TK-10 renal it was -56.5% (active); in the test with ACHN renal it was -87.5% (active); in the test on CAKI-1 renal it was -95.7% (active); in the test on A498 renal it was 49%. In the test on MOLT-4 leukemia, the growth is 3.73% (active).
`CC(=O)Oc1ccccc1C(=O)Oc1ccc(C(=O)/C=C/c2ccncc2)cc1`: the growth is -4.84% (active) in the test on HCT-15 colon; 22% with HT29 colon; 102% in the test on SNB-75 CNS; 47.2% in the test with SNB-19 CNS; 14.7% with U251 CNS; 54.7% in the test with PC-3 prostate. In addition, the growth in the test with SK-MEL-5 melanoma was 71.2%; in the test on UACC-62 melanoma it was 50.6%; in the test with LOX IMVI melanoma, -44.2% (active); in the test on SK-MEL-28 melanoma, 68.8%; in the test on SK-MEL-2 melanoma, 108%; with EKVX NSCLC it was 80.6%. Besides, the growth with SN12C renal is 18.6%; in the test on UO-31 renal, 38.7%; with TK-10 renal, 91.6%; in the test with ACHN renal it was 56%; in the test on A498 renal, 84%; in the test with CCRF-CEM leukemia it was 43.6%. Further, in the test with MOLT-4 leukemia, the growth was 40.1%.
`CCCn1c(O)c(N=Nc2nc(-c3cc4ccccc4oc3=O)cs2)c2cc(Br)ccc21`: the growth in the test with HCT-15 colon is 90.4%; in the test with HT29 colon, 110%; with SNB-75 CNS, 94.7%; in the test with SNB-19 CNS it was 90.3%; in the test on U251 CNS it was 86%; in the test on PC-3 prostate, 96.3%. Moreover, the growth with SK-MEL-5 melanoma was 95.5%; with UACC-62 melanoma it was 94.4%; with LOX IMVI melanoma, 83.6%; in the test with SK-MEL-28 melanoma it was 101%; in the test with SK-MEL-2 melanoma it was 102%; in the test with EKVX NSCLC, 92.8%. In addition, the growth is 95.2% in the test on SN12C renal; 85.1% with UO-31 renal; 125% in the test with TK-10 renal; 91.1% in the test on ACHN renal; 130% in the test on A498 renal; 98.9% in the test with CCRF-CEM leukemia. Moreover, in the test on MOLT-4 leukemia, the growth was 107%.
For the molecule `COc1ccc(C(=O)NC(=S)N2CCN(c3ncnc4c3cnn4-c3ccccc3)CC2)cc1`, the growth in the test on HCT-15 colon is 42.7%; in the test on HT29 colon it was 80.5%; in the test on SNB-75 CNS, 31.7%; in the test on SNB-19 CNS, 10.2%; with U251 CNS, 55.1%; in the test on PC-3 prostate it was 59%. Further, the growth in the test with SK-MEL-5 melanoma was 71.6%; with UACC-62 melanoma, 40.8%; in the test on LOX IMVI melanoma, 62.3%; in the test with SK-MEL-28 melanoma it was 50%; in the test on SK-MEL-2 melanoma, 57.6%; in the test on EKVX NSCLC it was 81.4%. For the same molecule, the growth with SN12C renal is 46%; with UO-31 renal, 69%; in the test on TK-10 renal it was 101%; in the test on ACHN renal, 64.3%; in the test with CAKI-1 renal, 28.1%; with A498 renal, 115%. For the same molecule, the growth in the test on MOLT-4 leukemia is 58.2%.
Regarding `Cc1ccc(/C=C/C(=O)c2ccc(NC(=O)CSc3nnc(-c4c[nH]c5ccccc45)n3-c3ccccc3)cc2)cc1`, the growth in the test with HCT-15 colon is 79.5%; in the test on HT29 colon, 100%; in the test with SNB-75 CNS, 91.5%; in the test with SNB-19 CNS it was 87.9%; with U251 CNS it was 78.5%; in the test with PC-3 prostate, 71.8%. Besides, the growth with SK-MEL-5 melanoma is 94%; in the test on UACC-62 melanoma it was 75.8%; in the test with LOX IMVI melanoma, 78.4%; in the test on SK-MEL-28 melanoma, 99.1%; with SK-MEL-2 melanoma it was 90.5%; with EKVX NSCLC, 77%. Also, the growth with SN12C renal was 76.1%; in the test on UO-31 renal, 55.3%; in the test with ACHN renal, 78.3%; with CAKI-1 renal it was 80.6%; in the test on A498 renal it was 111%; with CCRF-CEM leukemia it was 93.7%. Also, the growth in the test on MOLT-4 leukemia is 68.3%.
As for `C[C@H]1[C@H](C)CC[C@]2(COC(=O)CCC(=O)NCC#CCN3CCNCC3)CC[C@]3(C)C(=CC[C@@H]4[C@@]5(C)CCCNC(C)(C)[C@@H]5CC[C@]43C)[C@H]12`, the growth with HCT-15 colon was 16.1%; in the test with HT29 colon, -21% (active); with SNB-75 CNS, 82.2%; in the test with SNB-19 CNS, 60%; in the test with U251 CNS, 14.7%; with PC-3 prostate, 17.8%. Further, the growth in the test on SK-MEL-5 melanoma is 9.74% (active); with UACC-62 melanoma it was 46.7%; in the test with LOX IMVI melanoma, 1.63% (active); in the test with SK-MEL-28 melanoma, -26.5% (active); in the test with SK-MEL-2 melanoma it was 96.3%; in the test on EKVX NSCLC, 73.4%. Moreover, the growth in the test on SN12C renal is 64.9%; with UO-31 renal, 42.9%; in the test on ACHN renal, 59.4%; in the test with CAKI-1 renal it was 49.1%; with A498 renal it was 111%; in the test on CCRF-CEM leukemia, 12.5%.
